Counter-ions that a name gives are not always drawn. Values without a mark were called inactive.
Test system: Vero E6 infected with SARS-CoV-2
Assay: inhibition of SARS-CoV-2 cytopathic effect; higher = more antiviral protection, active = above 15
Conditions: 48 h

SMILES | inhibition of SARS-CoV-2 cytopathic effect (1 nM) [%] | inhibition of SARS-CoV-2 cytopathic effect (8.33 nM) [%] | inhibition of SARS-CoV-2 cytopathic effect (100 nM) | inhibition of SARS-CoV-2 cytopathic effect (833.33 nM) | inhibition of SARS-CoV-2 cytopathic effect (10000 nM)
O=c1[nH]c2ccccc2n1C1CCN(CCCC(c2ccc(F)cc2)c2ccc(F)cc2)CC1 [pimozide] | 0.44 | 1.6 | 0.1% | -0.58% | -5.7%
Clc1ccc([C@]23CNC[C@H]2C3)cc1Cl [amitifadine] | 0.8 | 2.82 | 0.87% | 1.86% | 3.82%
CC(C)OC(=O)C(C)(C)Oc1ccc(C(=O)c2ccc(Cl)cc2)cc1 [fenofibrate] | 4.02 | 5.16 | 3.28% | -0.31% | 0.82%
C[C@H]1CN(C[C@H](Cc2ccccc2)C(=O)NCC(=O)O)CC[C@@]1(C)c1cccc(O)c1 [alvimopan] | 1.74 | 3.07 | 3.04% | -0.26% | 2.12%
COc1c(C)c(C(=O)c2ccc(N)c(C(=O)O)c2)n2ccccc12 | -2.54 | 1.8 | 0.21% | -1.06% | -1.34%
CCC[C@@H]1C[C@@H](C(=O)N[C@@H]([C@H]2O[C@H](SC)[C@H](O)[C@@H](O)[C@H]2O)[C@@H](C)O)N(C)C1 [lincomycin] | 1.22 | 2.66 | -0.29% | -1.24% | -1.36%
CCOCc1nc2c(N)nc3ccccc3c2n1CC(C)(C)O [resiquimod] | 2.06 | 3.82 | 1.55% | 1.03% | -1.23%
NC(=O)c1ccc(N(C(N)=O)c2c(F)cccc2F)nc1-c1ccc(F)cc1F | -0.41 | -1.25 | -4.38% | -0.33% | -1.52%
FC(F)(F)c1cc(NC(=S)Nc2ccc(Br)cc2-c2nnn[nH]2)cc(C(F)(F)F)c1 | -3.42 | -1.08 | -1.11% | 3.36% | 0.52%
C[C@]12Cc3c[nH]nc3C[C@@H]1CC[C@@H]1[C@@H]2CC[C@@]2(C)[C@H]1CC[C@]2(C)O [stanozolol] | -3.58 | -5.17 | -4.66% | -3.19% | -5.61%
CC/C=C(\C(=O)N[C@@H]1C(=O)N2C(C(=O)OCOC(=O)C(C)(C)C)=C(COC(N)=O)CS[C@H]12)c1csc(N)n1 [cefcapene-pivoxil] | -0.85 | -2.87 | -0.76% | 1.69% | -0.26%
COC1CCN(c2cccc(-c3cc(NC(C)=O)nc(-n4nc(C)cc4C)n3)n2)CC1 | 0.48 | 2.72 | 2.53% | 1.74% | -0.2%
COc1ccc(NC(=O)c2ccc(C(=N)N(C)C)cc2)c(C(=O)Nc2ccc(Cl)cn2)c1 [betrixaban] | -1.01 | 0.96 | -0.6% | 1.17% | -3.48%
CCN(CC)CCCCN1c2ccccc2Oc2ccc(Cl)cc21 | 0.59 | -2.15 | -2.29% | -3.45% | 40.9% (active)
CN(C)CCCNC(=O)c1ccc(-c2cc(O)c3ncccc3c2)cc1 | -1.74 | -0.41 | 1.01% | -0.72% | 6.05%
CC(CNS(=O)(=O)C(C)C)c1ccc(-c2ccc(C#N)cc2)cc1 (stereo not given) | -2 | 0.02 | 0.68% | 0.84% | 0.85%
Cc1cc(-c2nc(-c3ccc(OC(F)(F)F)cc3)no2)nn1Cc1ccnc(N2CCN(C3CC3)CC2)c1 | 0.33 | -2.02 | -12.6% | 0.7% | -8.83%
CN(C)CCOc1ccc(/C(=C(/CCCl)c2ccccc2)c2ccccc2)cc1 [Toremifene citrate] | 0.8 | 0.55 | -0.55% | 0.65% | 3.86%
N#CC(=C(/N)Sc1ccccc1N)/C(C#N)=C(/N)Sc1ccccc1N | -0.64 | 0.76 | 2.1% | -3.9% | -8.7%
O=C1O[C@H]([C@@H](O)CO)C(O)=C1O | -3.29 | -0.03 | -1.22% | -0.21% | -1.51%
CC(C)C[C@H](NC(=O)CNC(=O)c1cc(Cl)ccc1Cl)B1OC(=O)C(CC(=O)O)(CC(=O)O)O1 | -0.89 | 1.36 | 21.2% (active) | 34.2% (active) | 18.7% (active)

SMILES | inhibition of SARS-CoV-2 cytopathic effect (1 nM) [%] | inhibition of SARS-CoV-2 cytopathic effect (8.33 nM) [%] | inhibition of SARS-CoV-2 cytopathic effect (100 nM) | inhibition of SARS-CoV-2 cytopathic effect (833.33 nM) | inhibition of SARS-CoV-2 cytopathic effect (10000 nM)
CS(=O)(=O)c1ccc(Oc2cc(F)cc(C#N)c2)c2c1[C@H](O)C(F)(F)C2 | 0.26 | 2.61 | 0.38% | -1.3% | 0.01%
CC[C@H]1[C@@H](O)[C@@H]2[C@H](CC[C@]3(C)[C@@H]([C@H](C)CCOS(=O)(=O)O)CC[C@@H]23)[C@@]2(C)CC[C@@H](O)C[C@@H]12 | 0.86 | 1.92 | -0.03% | 1.94% | 1.9%
Nc1ncnc2c1ncn2[C@@H]1O[C@H](C[C@@H](N)CC[C@H](N)C(=O)O)[C@@H](O)[C@H]1O [sinefungin] | -10.5 | -10.2 | -10% | -7.77% | -7.24%
COc1cc(/C=C(\C#N)C(N)=O)cc(CSc2nc3ccccc3s2)c1O [tyrphostin-AG-825] | 2.84 | 1.12 | 0.69% | -0.02% | 0.99%
CNCCc1cnc[nH]1 [N-alpha-methylhistamine-dihydrochloride] | 0.16 | 2.71 | 2.12% | -0.59% | 1.37%
Nc1cc2c3ccccc3ccc2c2ccccc12 [6-aminochrysene] | 1.36 | 2.29 | 2.99% | -3.94% | 1.34%
Cc1cc(Cl)ccc1OCCCC(=O)NO [droxinostat] | 4.45 | 1.04 | 1.23% | 1.7% | -3.27%
CC(C)C(=O)Nc1ncc(-c2cc(C(F)F)nn2-c2c(Cl)cccc2Cl)s1 | 0.32 | 2.58 | -0.32% | -2.46% | -5.83%
COc1ccc(/C=C\c2cc(OC)c(OC)c(OC)c2)cc1O [combretastatin-A-4] | 1.94 | 1.57 | -1.22% | -2.08% | -0.45%
CC(=O)c1cc2c(o1)C(=O)c1ccccc1C2=O [napabucasin] | 0.24 | 1.91 | 1.42% | 7.16% | -36.6%
CN1c2cc3c(cc2N=C(c2ccc(C(=O)O)cc2)c2ccccc21)C(C)(C)CCC3(C)C | 4.92 | 2.01 | -1.76% | 0.01% | -7.42%
Cc1c(N)cccc1Cn1ccc(OCCc2cccs2)cc1=O | -0.22 | 0.73 | 1.31% | 0.66% | -2.07%
NCCc1cc[nH]n1 [betazole] | 0.58 | 1.07 | 2.63% | 0.04% | 0.97%
COc1cccc(-c2ccc(NC(=O)C3=C(C(=O)O)CCC3)c(F)c2)c1 | 2.25 | 3.22 | 2.16% | 5.63% | 4.97%
O=C(N[C@H]1CN2CCC1CC2)c1cc2cccc(Cl)c2s1 | -0.49 | -1.25 | 2.35% | -1.74% | -7.63%
Nc1nccs1 [aminothiazole] | -0.84 | 1.04 | 0.28% | 2.14% | 1.48%
O=C(O)CN1C(=O)c2cccc3cccc(c23)C1=O [alrestatin] | 5.18 | 3.1 | 3.59% | 4.81% | 1.83%
C[C@H](NC[C@H](O)CP(=O)(O)CC1CCCCC1)c1ccc(Cl)c(Cl)c1 | 0.9 | -0.56 | -1.52% | 0.84% | 0.91%
O=C(OCCN1CCOCC1)C1(c2ccccc2)CCCCC1 | 3.24 | 2.9 | 1.04% | 4.21% | 1.59%
O=C(O)[C@H](Cc1ccccc1)NCc1ccc(Cl)cc1 | 0.28 | -1.27 | -0.99% | 1.08% | 0.65%
